Among all 5,500 compounds or so, about 2,000 (36%) were called active. About 18% were inconclusive and are not listed. Rule as the data show it: active = normalized growth mostly below about 0.91 (no sharp cut-off); inconclusive = no clear call, values can overlap the other calls; inactive = mostly above about 0.92. Some of the results follow.
Test: chemical genetic growth profiling, strain panel (AID 1159580);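 also: tested at 20 µM; growth read once vehicle control cultures reached saturation at 30 °C; 1 = growth at the plate median or of vehicle wells; lower values mean less growth of the strain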
Conditions: S. cerevisiae deletion strains, growth OD
[1] = locus YDL101C, strain DUN1, stronger effect = lower value
[2] = locus YHR030C, strain SLT2, stronger effect = lower value

Measured: normalized growth

CCOC(=O)c1ccc(Oc2ccc(Cl)cc2Cl)c([N+](=O)[O-])c1
inactive: locus YAL013W, strain DEP1, stronger effect = lower value 1 | locus YBR229C, strain ROT2, stronger effect = lower value 0.993 | [1] 0.992 | locus YDR150W, strain NUM1, stronger effect = lower value 1.01 | locus YEL061C, strain CIN8, stronger effect = lower value 0.959 | locus YGR078C, strain PAC10, stronger effect = lower value 1.01 | [2] 0.883 | locus YHR087W, strain rtc3, stronger effect = lower value 0.998 | locus YJL187C, strain SWE1, stronger effect = lower value 0.99 | locus YJR043C, strain POL32, stronger effect = lower value 0.996 | locus YJR075W, strain HOC1, stronger effect = lower value 0.968 | locus YLR039C, strain RIC1, stronger effect = lower value 1 | locus YLR058C, strain SHM2 (second series), stronger effect = lower value 0.99 | locus YLR085C, strain ARP6, stronger effect = lower value 0.92 | locus YLR262C, strain YPT6, stronger effect = lower value 1.01 | locus YML094W, strain GIM5, stronger effect = lower value 0.975 | locus YMR219W, strain ESC1, stronger effect = lower value 0.997 | locus YMR263W, strain SAP30, stronger effect = lower value 0.996 | locus YNL128W, strain TEP1, stronger effect = lower value 0.987 | locus YNL153C, strain GIM3, stronger effect = lower value 0.998 | locus YNL298W, strain CLA4 (second series), stronger effect = lower value 0.961 | locus YNL322C, strain KRE1, stronger effect = lower value 1 | locus YNR030W, strain Alg12, stronger effect = lower value 0.959 | locus YOL006C, strain TOP1, stronger effect = lower value 0.81 | locus YPL055C, strain LGE1, stronger effect = lower value 0.961 | locus YPL241C, strain CIN2, stronger effect = lower value 0.958 | locus YPR135W, strain CTF4, stronger effect = lower value 0.918

O=[N+]([O-])c1ccsc1Oc1cccc(C(F)(F)F)c1
inactive: locus YAR019C, strain CDC15, stronger effect = lower value 0.945 | locus YBL105C, strain PKC1, stronger effect = lower value 0.986 | locus YBR135W, strain CKS1, stronger effect = lower value 0.95 | locus YBR136W, strain MEC1, stronger effect = lower value 0.976 | locus YBR160W, strain CDC28, stronger effect = lower value 1.01 | locus YDL017W, strain CDC7, stronger effect = lower value 0.987 | locus YDL028C, strain MPS1, stronger effect = lower value 0.989 | [1] 0.958 | locus YDL108W, strain KIN28, stronger effect = lower value 0.979 | locus YDL132W, strain cdc53, stronger effect = lower value 0.946 | locus YDL214C, strain PRR2, stronger effect = lower value 0.909 | locus YDR052C, strain DBF4, stronger effect = lower value 0.989 | locus YDR054C, strain cdc34, stronger effect = lower value 0.929 | locus YDR226W, strain ADK1, stronger effect = lower value 0.973 | locus YDR477W, strain SNF1, stronger effect = lower value 0.876 | locus YER123W, strain YCK3, stronger effect = lower value 0.814 | locus YER133W, strain GLC7, stronger effect = lower value 0.831 | locus YFL009W, strain cdc4, stronger effect = lower value 0.925 | locus YFL029C, strain CAK1, stronger effect = lower value 0.94 | locus YFR003C, strain YPI1, stronger effect = lower value 0.984 | locus YFR019W, strain FAB1, stronger effect = lower value 0.927 | locus YFR028C, strain CDC14, stronger effect = lower value 0.955 | locus YGR040W, strain KSS1, stronger effect = lower value 0.857 | locus YGR052W, strain FMP48, stronger effect = lower value 0.88 | locus YGR092W, strain DBF2, stronger effect = lower value 0.769 | locus YHR079C, strain IRE1, stronger effect = lower value 0.962 | locus YHR082C, strain KSP1, stronger effect = lower value 0.907 | locus YHR205W, strain SCH9, stronger effect = lower value 0.872 | locus YIL147C, strain SLN1, stronger effect = lower value 0.979 | locus YJL095W, strain BCK1, stronger effect = lower value 0.861 | locus YJL128C, strain PBS2, stronger effect = lower value 0.939 | locus YJL157C, strain FAR1, stronger effect = lower value 0.887 | locus YJR016C, strain ILV3, stronger effect = lower value 0.952 | locus YJR066W, strain TOR1 (second series), stronger effect = lower value 0.71 | locus YJR066W, strain TOR1, stronger effect = lower value 0.926 | locus YKL048C, strain ELM1, stronger effect = lower value 0.912 | locus YKL067W, strain YNK1, stronger effect = lower value 0.905 | locus YKL101W, strain HSL1, stronger effect = lower value 0.931 | locus YKL193C, strain SDS22, stronger effect = lower value 0.944 | locus YKL203C, strain TOR2, stronger effect = lower value 0.887 | locus YLR133W, strain CKI1, stronger effect = lower value 0.936 | locus YLR403W, strain SFP1, stronger effect = lower value 0.852 | locus YML070W, strain DAK1, stronger effect = lower value 0.895 | locus YMR001C, strain CDC5, stronger effect = lower value 0.956 | locus YMR205C, strain PFK2 (second series), stronger effect = lower value 0.911 | locus YMR277W, strain FCP1, stronger effect = lower value 0.94 | locus YNL006W, strain LST8, stronger effect = lower value 0.946 | locus YNL020C, strain ARK1, stronger effect = lower value 0.925 | locus YNL161W, strain CBK1, stronger effect = lower value 0.972 | locus YNL183C, strain NPR1, stronger effect = lower value 0.869 | locus YNL207W, strain RIO2, stronger effect = lower value 0.96 | locus YNL222W, strain SSU72, stronger effect = lower value 0.972 | locus YNL307C, strain MCK1 (second series), stronger effect = lower value 0.939 | locus YOL078W, strain AVO1, stronger effect = lower value 0.93 | locus YOL136C, strain PFK27, stronger effect = lower value 0.89 | locus YOR061W, strain CKA2, stronger effect = lower value 0.88 | locus YOR119C, strain RIO1, stronger effect = lower value 0.883 | locus YOR231W, strain MKK1, stronger effect = lower value 0.849 | locus YOR329C, strain SCD5, stronger effect = lower value 0.984 | locus YPL031C, strain PHO85, stronger effect = lower value 0.842 | locus YPL153C, strain RAD53, stronger effect = lower value 0.846 | locus YPL204W, strain HRR25, stronger effect = lower value 0.845 | locus YPL209C, strain IPL1, stronger effect = lower value 0.984 | locus YPL256C, strain CLN2, stronger effect = lower value 0.991 | locus YPR025C, strain CCL1, stronger effect = lower value 0.98 | locus YPR106W, strain ISR1, stronger effect = lower value 0.966 | locus YPR111W, strain DBF20, stronger effect = lower value 0.96 | strain NNK1, stronger effect = lower value 0.976 | strain TSCII, stronger effect = lower value 0.932
active: [2] 1.26 [resistant] | locus YLR113W, strain HOG1, stronger effect = lower value 0.821

From PubChem BioAssay AID1159580 (chemical genetic matrix, 2015)
